Measurements: PubChem BioAssay AID1458 (National Center for Advancing Translational Sciences (NCATS), 2008)
In all, about 210,000 compounds went through this assay and about 5,900 (2.8%) were called active. About 5% were inconclusive and are not listed. The list comes from a sample in which actives are over-represented; it also holds similar structures and randomly drawn compounds. Values without a mark were called inactive. The call rests on the fitted dose curve; in most records, active means well fitted activation curve with a large enough effect; inconclusive means small, poorly fitted or top-dose-only effect; inactive means no such curve, though single readings can be large or run the other way.

test: qHTS Assay for Enhancers of SMN2 Splice Variant Expression; conditions: HEK293 SMN2-luciferase splicing reporter, luminescence, 30-36 h; series mostly up to 46.1 µM; activity change, positive = activation: at the top concentration; further: nearly all actives have a fitted effect of over 55% in size; on activity change, positive = activation: % of control where 0% means no effect
Outline: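 qHTS luciferase splicing reporter: luminescence rises when SMN2 exon 7 is included in transfected HEK293 cells. Compound exposure lasted 30-36 h at 37C, with 4.5 mM final sodium butyrate as control, followed by a ONE-Glo read.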
Potency means the concentration at half of the fitted maximal effect.

Going from `CCCCC12CN3CC(C)(CN(C1)C3c1ccc(O)c(OC)c1)C2=O` (configuration not stated) to `COc1ccc(C)cc1N(CC(=O)N1CCC(C)CC1)S(=O)(=O)c1ccc(C)cc1`, the “activity change, positive = activation” value falls from 1.53% to -6.31%.

Going from `COc1ccc(CCNC(=O)CCc2c(C)nc3c(c(C)nn3-c3ccc(C)c(C)c3)c2C)c(OC)c1OC` to `COc1cc(Nc2nc(-c3ccc(OC)c(OC)c3)nc3ccccc23)cc(OC)c1`, the “activity change, positive = activation” value falls from 10.6% to -30%.

Compared with `CCOC(=O)CSc1nnc(-c2cccc(Br)c2)o1`, `CCNC(=O)CSc1nc(-c2ccccc2)cs1` is higher in “activity change, positive = activation” value: -5.07% for the first, 16.8% for the second.

Going from `O=C(OCc1nnc(-c2ccccc2)o1)c1ccc2c(c1)C(=O)N(CCc1ccccc1)C2=O` to `Cc1cccc(N2CCN(C(=O)c3oc(=O)c4ccccc4c3-c3ccccc3)CC2)c1C`, the “activity change, positive = activation” value falls from 27.8% to -0.849%.

Compared with `CCn1c(=O)cc(OCC(=O)Nc2cc(Cl)c(OC)cc2OC)c2ccccc21`, `COc1ccc(CCNC(=O)c2cn(C)c3ccc(S(=O)(=O)N(C)C4CCCCC4)cc3c2=O)cc1OC` is lower in “activity change, positive = activation” value: 7.37% for the first, 3.49% for the second.

Compared with `Cc1ccc(-c2nnc(SC(C)C#N)n2N)cc1` (configuration not stated), `Cc1ccc(NC(=O)NC(=O)CSc2nnc(-c3ccc(OC(F)F)cc3)n2N)c(C)c1` is lower in “activity change, positive = activation” value: 5.91% for the first, -13.8% for the second.

Going from `CC(=O)c1c(C)n(S(=O)(=O)c2ccc(Cl)cc2)c2ccc(NS(=O)(=O)c3ccc(Cl)cc3)cc12` to `O=C(Nc1cccc(S(=O)(=O)Nc2ccc(Cl)cc2)c1)c1ccc2c(c1)OCCO2`, the “activity change, positive = activation” value falls from -11.3% to -59.3%.

First: CCOC(=O)c1c(NC(=O)CSc2cn(CCNC(=O)c3cccc(C(F)(F)F)c3)c3ccccc23)sc2c1CCC2
Second: COc1cccc(CNC(=O)c2ccc3c(c2)N(Cc2ccc(C(F)(F)F)cc2)C(=O)c2ccccc2S3)c1OC
The “activity change, positive = activation” value of the first is higher: 12.3% for the first, 1.81% for the second.

Compared with `COc1ccc(OCC(=O)NNC(=O)c2cccc(C)c2)cc1`, `COc1ccc(CN2C(=O)C(NC(=O)c3cccc(C)c3)(C(F)(F)F)N=C2c2ccccc2)cc1` (configuration not stated) is higher in “activity change, positive = activation” value: -31.7% for the first, -6.05% for the second.

Compared with `CCOc1ccc(NC(=O)N(CC(C)C)CC(C)C)cc1`, `COc1ccc(CNC(=O)Cc2coc3ccc(C(C)C)cc23)cc1` is higher in “activity change, positive = activation” value: -13.7% for the first, -4.8% for the second.

Going from `Cc1cccc(C(=O)N2CCCN(C(=O)c3cccc(C)c3)CC2)c1` to `CC1=Nc2cc(C(=O)N3CCC(C)CC3)ccc2Sc2ccc(Cl)cc21`, the “activity change, positive = activation” value falls from -9.38% to -32.5%.

Going from `COc1cccc(Cn2c(SCc3ccc(C(=O)N4CCC(C)CC4)cc3)nc3ccncc32)c1` to `Cc1ccc(Cn2c(C)c3cnn(CC(=O)NCc4ccccc4)c(=O)c3c2C)cc1`, the “activity change, positive = activation” value rises from -57.7% to -1.41%.

Compared with `COc1ccc(C2(Nc3cccc(F)c3)C(=O)c3ccccc3C2=O)cc1`, `CCOc1ccc(C(=O)c2cn(Cc3ccccc3OC)c3ccc(F)cc3c2=O)cc1` is lower in “activity change, positive = activation” value: 10.5% for the first, 6.96% for the second.

First: CCc1nonc1NC(=O)c1oc2ccc(Cl)cc2c1C
Second: COc1c(Cl)cc(C(=O)Nc2ccc(Cl)cn2)cc1Cl
The “activity change, positive = activation” value of the first is lower: 13.4% for the first, 20.7% for the second.

First: CC1=C(C(=O)Nc2ccccc2)C(c2ccc(C)cc2)n2nc(SCc3ccccc3C)nc2N1 (configuration not stated)
Second: O=C(Nc1ccc(Br)cc1)c1cc2nc(-c3ccccc3)cc(-c3ccccc3)n2n1
The “activity change, positive = activation” value of the first is lower: 6.65% for the first, 8.42% for the second.

First: CCc1cccc(C)c1Nc1c(-c2ccc(N(C)C)cc2)nc2ncccn12
Second: COc1ccc(-c2cc(NCc3ccc(F)cc3)n3cnnc3n2)cc1
The “activity change, positive = activation” value of the first is higher: 26% for the first, -6.89% for the second.

Going from `N#CC(=C1CCCC1)c1nc(-c2ccc(Cl)cc2)cs1` to `COC(=O)c1ccccc1NS(=O)(=O)c1ccc2c(c1)CCCN2C(C)=O`, the “activity change, positive = activation” value falls from 37.8% to -4.36%.

Going from `CC(=O)c1c(C)[nH]c(C(=O)NCc2ccc(C)cc2)c1C` to `O=C(/C=C/c1ccc2c(c1)OCO2)NCc1ccc(F)cc1`, the “activity change, positive = activation” value rises from -0.462% to 1.74%.

First: COc1ccccc1CNC(=O)c1cc(=O)c2ccccc2o1
Second: NC(=O)c1ccccc1NC(=O)c1ccccc1F
The “activity change, positive = activation” value of the first is lower: -23.9% for the first, 10.5% for the second.

Going from `COc1ccc(C2CC(c3cccs3)=Nc3ccccc3S2)cc1OC` (configuration not stated) to `COc1ccc(-c2nn3c(-c4ccccc4)nnc3s2)cc1OC`, the “activity change, positive = activation” value rises from -15.2% to -2.56%.

Going from `CCc1ccccc1NC(=O)N1CCC2(CC1)Oc1ccccc1C(=O)N2Cc1ccccc1F` to `O=C(CNC(=O)C(c1ccccc1)c1ccccc1)N/N=C\c1ccc2c(c1)OCO2`, the “activity change, positive = activation” value rises from 2.64% to 6.3%.

First: COc1cccc(C(=O)N(Cc2cccc(Cl)c2)Cc2ccco2)c1
Second: O=C(Oc1cccc(NC2=NS(=O)(=O)c3ccccc32)c1)c1ccncc1
The “activity change, positive = activation” value of the first is lower: -32% for the first, -1.12% for the second.

Compared with `O=C(Cc1ccccc1)NC(=S)Nc1ccc(N2CCCCC2)cc1`, `c1ccc(-c2ccccc2OCCN2CCCCC2)cc1` is lower in “activity change, positive = activation” value: 1.23% for the first, -8.62% for the second.

Compared with `COc1ccc(C(=O)NC(=S)Nc2ccc(Cl)cn2)cc1OC`, `Cc1cc(NC(=O)c2cnn3cccnc23)n(-c2ccccc2)n1` is lower in “activity change, positive = activation” value: -0.559% for the first, -9.99% for the second.

First: Cc1ccc(S(=O)(=O)N(NC2=NS(=O)(=O)c3ccccc32)C(=O)c2ccccc2)cc1
Second: O=C(Nc1ccccc1)c1cccnc1Nc1ccccc1
The “activity change, positive = activation” value of the first is lower: -33.5% for the first, -22.9% for the second.

Going from `OC(COc1ccc2ccccc2c1)Cn1cncn1` (configuration not stated) to `Cc1cccc(OCC(O)Cn2c(=N)n(CCN3CCOCC3)c3ccccc32)c1` (configuration not stated), the “activity change, positive = activation” value falls from 10.2% to -2.16%.

For `O=C(OCc1ccc(Br)cc1)c1cccc(-c2nnc(-c3ccccc3)o2)c1`, the Potency was 2.24 µM (active).
For `C=C(C)CSc1nnc(-c2ccc(C)cc2)n1N`, the Potency was 8.91 µM (active).
In the case of `CCOc1ccc(OCc2cccc(C(=O)N(CC)CC)c2)cc1`, the Potency is reported as 5.01 µM (active).
In the case of `CCN(CC)C(=O)c1ccc(O)c(OC)c1`, the Potency is reported as “inactive”.
In the case of `COc1ccc(OCc2cccc(C(=O)N3CCCC3)c2)cc1`, the Potency is reported as 2.51 µM (active).
In the case of `N#CC(=C1SC=CS1)c1nc(-c2ccccc2)cs1`, the Potency is reported as 11.2 µM (active).
For `CCOC(=O)c1c(C)[nH]c(C(=O)NCc2ccccc2OC)c1C`, the Potency was 10 µM (active).
In the case of `COc1ccc(-c2csc(-c3cccs3)n2)cc1OC`, the Potency is reported as 14.1 µM (active).
In the case of `S=C(c1ccc(-c2ccccc2)o1)N1CCCCC1`, the Potency is reported as 12.6 µM (active).
In the case of `O=C(Cc1ccc(F)cc1)N/N=C/c1ccc2c(c1)OCO2`, the Potency is reported as 12.6 µM (active).
For `O=C(Nc1ccc(Cl)cn1)c1cnn2cccnc12`, the Potency was 11.2 µM (active).
With `O=C(Nc1ccc(Cl)cn1)c1ccc2c(c1)OCCO2` the Potency was 2.51 µM (active).
In the case of `CC(C)(C)c1csc(NC2=NS(=O)(=O)c3ccccc32)n1`, the Potency is reported as 8.91 µM (active).
For `OC(COc1ccc2ccccc2c1)CN1CCOCC1` (configuration not stated), the Potency was 14.1 µM (active).
For `O=C(Nc1ccccc1)c1ccccc1NC(=O)C(F)(F)F`, the Potency was 10 µM (active).
